Compound activity from PubChem BioAssay.
Hits are enriched below; roughly 2.4% of the tested compounds scored in any of these assays.
PfM18AAP inh: PfM18AAP inhibitors, malaria aminopeptidase, primary screen, biochemical, QFRET, recombinant enzyme; M18 aspartyl aminopeptidase (Plasmodium falciparum 3D7); H-Glu-NHMec fluorogenic cleavage; inhibition, % at 7.35 µM; actives 1.2% (n = 290,000);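 active = inhibition above the campaign mean inhibition over all tested compounds plus 3 SD, cut at about 28% in these data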
PERK inhibitor: block of dimerizer-induced PERK translation repression, primary screen, PERK inhibitor project, CHO PERK-DD cells, SEAP luminescence, HTS; Eukaryotic translation initiation factor 2-alpha kinase 3 (Homo sapiens), Q9NZJ5; CHO PERK-DD fusion, SEAP luminescence translation reporter; inhibition, % at 5.6 µM; actives 0.17% (n = 220,000);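 active = inhibition above the mean inhibition of all tested compounds plus 3 SD, set separately per screening campaign, cut at about 2.9% in these data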;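 note: PERK kinase domain activated by AP20187 dimerizer at 100 nM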
PABP FP inh: PABP poly(A) RNA binding inhibitors, primary screen, biochemical, fluorescence polarization, uHTS; Polyadenylate-binding protein 1 (Homo sapiens), P11940; inhibition, % at 35 µM; actives 1% (n = 290,000); AID 2014, 2009;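 note: calls also rest on retests at 20 µM and on dose response follow-up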
eIF4E-4G inh: eIF4E–eIF4G protein interaction inhibitors, primary screen, biochemical, uHTS, TR-FRET, eIF4GI fragment | actives 0.37% (n = 220,000) | inhibition, % at 21.7 µM | AID 782, 2007 | Eukaryotic translation initiation factor 4E (Mus musculus) + Eukaryotic translation … | TR-FRET eIF4E-eIF4GI(517-606) binding, 2 h;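 active = inhibition above about 30%, limit read from the data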
PABP1 MLLE inh: inhibitors of PABP1 MLLE–PAM2 peptide binding, primary screen, biochemical, fluorescence polarization, FITC-PAM2, GST-MLLE | inhibition, % at 20 µM | Polyadenylate-binding protein 1 (Homo sapiens), P11940 | actives 0.36% (n = 360,000); in the data active = inhibition above about 35%, passing the limit was not always enough
eIF4H FP inh: human eIF4H binding inhibitors, primary screen, translation initiation inhibitor project, biochemical, uHTS, fluorescence polarization; inhibition, % at 35 µM; eIF4H fluorescence polarization binding assay; actives 0.94% (n = 290,000); Eukaryotic translation initiation factor 4H (Homo sapiens), Q15056;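 note: calls also rest on retests at 20 µM and on dose response follow-up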
Hits are given with their value; . = inactive; ? = inconclusive; / = no result given; [ ] = dose if it differs, or a comment. Unless noted, the rule behind the calls is not given here.

SMILES	PfM18AAP inh	PERK inhibitor	PABP FP inh	eIF4E-4G inh	PABP1 MLLE inh	eIF4H FP inh
CCc1ccc(NC(=O)NNC(=O)c2ccc3ccccc3c2O)cc1	29	/	.	/	.	.
CCCC(=O)Nc1ccc(C(=O)NN=C(C2CC2)C2CC2)cc1	.	.	.	.	.	.
CCOc1cc(CNc2ccc(N3CCCC3)cc2)cc(Cl)c1OC	.	.	.	35[fluorescence artefact?]	.	.
O=C(COc1ccccc1Br)Nc1ccc(S(=O)(=O)N2CCCC2)cc1	/	/	/	/	.	/
CCn1c(C)c(P(c2ccccc2)c2ccccc2)[n+]2ccccc12	.	.	.	.	.	.
CC1(C(=O)NS(=O)(=O)Cc2cccc(Cl)c2)CCN1C(=O)C/C=C/c1ccccc1 (stereo unspecified)	/	/	/	/	.	/
CCCCn1c(NC(=O)c2ccc(Br)o2)c(S(=O)(=O)c2ccccc2)c2nc3ccccc3nc21	.	.	67.2	.	.	55.7
O=C(CNC(=O)c1cccs1)OCC(=O)c1ccccc1	.	.	.	.	.	.
O=C(Nc1cccc(C(F)(F)F)c1)Nc1nnc([C@@H]2C[C@H](O)[C@@H](CO)O2)s1	/	/	/	/	.	/
O=C(CN1C(=O)CSC1=O)Nc1ccccc1N1CCOCC1	.	3.1	.	.	.	.
Oc1ccc(Br)cc1C=Nc1cccn2cc(-c3ccccc3)nc12	.	.	.	.	40	.
COc1ccc(/C=N/n2c(COc3ccccc3)n[nH]c2=S)cc1OC	30	/	.	/	.	.
CCN(CC(=O)NCc1ccc(Cl)cc1)C(=O)NCc1ccc(Cl)cc1	.	/	.	/	.	.
C#CCOCCOCCOCCNc1nc(N2CCN(C(=O)[C@H]([C@@H](C)CC)n3cc([C@@H](N)CO)nn3)CC2)nc(N2CCN(C(=O)[C@H]([C@@H](C)CC)n3cc([C@@H](N)CC(C)C)nn3)CC2)n1	.	.	?	.	41	?
COc1ccc(C(C[N+](=O)[O-])C2(c3ccc(OC)c(OC)c3)C(=O)c3ccccc3C2=O)cc1 (stereo unspecified)	35	.	.	.	.	.
O=C(NC12CC3CC(CC(C3)C1)C2)c1cnccn1	.	.	.	.	46.2	.
C#CCOCCOCCOCCNc1nc(N2CCN(C(=O)[C@H]([C@@H](C)CC)n3cc([C@@H](N)CO)nn3)CC2)nc(N2CCN(C(=O)[C@H]([C@@H](C)CC)n3cc([C@@H](N)CO)nn3)CC2)n1	/	/	.	.	/	.
COc1cc(C(=O)NCc2ccc(C(=O)NCC(OC)OC)cc2)cc(OC)c1OC	.	.	.	63	.	.
C=CCn1c(O)c(N=NC(=S)Nc2cccc(C)c2)c2ccccc21	.	.	.	.	42	.
CCN(CC)c1ccc(/C=N/Nc2nn[nH]n2)cc1	.	.	9.2	.	.	51
COc1ccc(OC)c(-c2csc(NC(=O)Cn3[nH]c(=O)c4ccccc4c3=O)n2)c1	.	.	.	42	.	.
CCn1ncc(CNC(=O)c2cccc([N+](=O)[O-])c2)c1C	.	.	.	.	/	.
COCc1nnc(NC(=O)C2CCN(C(=O)c3ccco3)CC2)s1	.	/	.	/	.	.
Cc1ccc(NC(=O)CN(C)C(=O)c2cccc(Br)c2)cc1	.	/	.	/	.	.
COc1ccc(/C=N/NC(=S)Nc2ccccc2)cc1	31	.	.	.	.	.
SMILES	PfM18AAP inh	PERK inhibitor	PABP FP inh	eIF4E-4G inh	PABP1 MLLE inh	eIF4H FP inh
O=c1c(-c2ccc(Cl)cc2)coc2c(CN3CCOCC3)c(O)ccc12	.	.	.	.	.	.
CC(=O)Nc1ccc(SCC(=O)NC(=O)c2ccc(S(=O)(=O)N(C)C)cc2)cc1	/	/	/	/	40.3	/
COc1ccc2c(c1)N(C)/C(=C/c1cccc[n+]1C)S2	.	/	.	/	.	.
Cc1ccc(C)c(NC(=O)CCn2cnnn2)c1	.	.	.	.	.	.
CC(Nc1cc(N2CCCC2)ccc1[N+](=O)[O-])c1ccccc1 (stereo unspecified)	.	2.9	.	.	.	.
CCN1CCc2c(sc(NC(=O)Cc3ccccc3)c2C(N)=O)C1	.	/	.	/	.	.
Cc1ccc(NC(=O)c2cc3c(s2)CCCC3)cc1	.	.	.	.	.	.
Cc1ccc(NC(=O)c2cc(-c3ccco3)nc3ccccc23)cc1S(=O)(=O)N1CCOCC1	.	.	1.2	.	.	66
CCSc1nnc(-c2cc(Br)ccc2NC(C)=O)c(=O)[nH]1	.	.	.	96	.	.
O=c1/c(=C/c2ccccn2)sc2nc3ccccc3n12	36	.	?	.	.	?
CC(C)c1nnc(NC(=O)c2cccc(-n3cnnn3)c2)s1	.	.	.	.	.	.
Cn1cc(Cl)c(C(=O)Nc2nc3ccc(Cl)cc3s2)n1	.	.	.	.	.	.
COc1ccccc1C(=O)N/N=C/c1ccc2c(c1)OCO2	.	/	.	/	.	.
CCn1c(NC(=O)Nc2cccc(C)c2C)cc2sccc21	.	.	90.0	.	.	86.7
COCCNC(=S)N(c1ccccc1)C(C)C	.	.	.	.	.	2.5
CCC(C)(CCNC(=O)Cc1ccccc1)c1ccccc1OC (stereo unspecified)	.	/	.	/	.	.
Cc1[nH]c(=O)nc(NN=Cc2ccc(Cl)cc2)c1C(=O)Nc1ccc(Cl)cc1	/	/	/	/	.	/
CS(=O)(=O)N1CCN(C(=S)NCc2ccc(Cl)cc2)CC1	.	.	4.3	.	.	82
Cc1ccnc2nc(C(=O)OCCOc3ccc(F)cc3)nn12	.	.	.	.	.	.
CC1(C)OC(=O)N(CCc2ccccc2)C1(C)O (stereo unspecified)	.	.	.	.	.	.
Cc1sc(NC(=O)CSc2nnc(-c3ccc(F)cc3)o2)c(C#N)c1C	.	.	65	.	.	66
CC(C)[C@H](NC(=O)Cc1ccccc1)C(=O)OCc1cc(=O)n2c(n1)sc1ccccc12	.	.	120	.	.	75
Cc1ccc(-c2csc3ncnc(OCC(=O)NC(=O)NCc4ccco4)c23)cc1	.	.	.	.	.	21
CCOc1ccccc1NC(=O)CSc1nnc(-c2cccnc2)o1	/	/	/	/	50	/
COc1cccc(C2CC(=O)N3CN(c4ccccc4F)CSC3=C2C#N)c1 (stereo unspecified)	.	.	.	.	.	.
CO/N=C/C(C#N)c1ncc(C(F)(F)F)cc1Cl (stereo unspecified)	.	.	.	83.3	.	.
Cc1cc(C=C2C(=O)c3ccccc3C2=O)c(C)n1-c1ccc(Cl)cc1	.	.	.	.	.	63
O=c1c2ccccc2nc(/C=C/c2ccc([N+](=O)[O-])o2)n1CCCO	.	.	?	.	.	?
